The results in this text go back to PubChem BioAssay AID1508600 (Functional Genomics Laboratory (NCATS/FGL), 2020).

About 3,700 (7%) of roughly 53,000 sequences were called active. The full list was thinned out, with actives kept by preference. Unmarked numbers belong to inactive results.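 How the source made its calls: active means gene knockdowns whose robust z-score for IL-1 alpha signal is at least 2 or at most -2, so actives lie on both sides; inactive means the rest.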

This test is described as follows: Components of the Cytosolic LPS Sensing Pathway: Gene Identification via Genome-wide siRNA Screen.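 Further: robust z of the log signal after scaling to non-targeting control siRNA wells of the plate.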 The note with it: RAW264.7 macrophages, IL-1a HTRF, actives lie on both sides, screened at 100 nM (by protocol), cells primed 5 h with Pam3CSK4 first. Summed up:
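Mouse macrophage line RAW264.7 is transfected with siRNA (100 nM final), grown 48h, primed with TLR ligand Pam3CSK4 5 h and given intracellular LipidA 24 h. IL-1a in supernatant is read by HTRF and viability by luminescence.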
(In general: In TR-FRET formats the signal depends on donor and acceptor labels being close together.)
As to GGACAUGUGUAAAUAAUCATT against En2, the z-score is 3.4 (active).
The same measure for CCAGAAUGUCACUGCCAGUTT against Zfy1: 1.34.
Regarding GGAAGAGAGGGUGAAUAUGTT against Tmem41b, the z-score is -2.56 (active).
Regarding GGUUUGUGGUGGUAUUUAATT against Man2a2, the z-score was 2.47 (active).
GCCAGGCAAAUUACAUCGCTT against Shroom1: the z-score is 0.303.
In the case of CGUGUGAAGUAAAGAUGUUTT against Mrpl57, the z-score is 0.212.
The same measure for CCUUUUUCUGGAUUGGAAUTT against Klrd1: -0.00525; for GGAUGAGGAUGGCUAUAAGTT against Zc3h10: 0.585.
To CCUUGUUAGAGCAUUACAATT against Rprd1a belongs 1.34; to GGUCAAAGUUAUGCAAUGUTT against Rp9, -2.02 (active); to GGAAUAGUAACUCUUUCUCTT against Ehbp1l1, -0.0157.
The same measure for GGUUUUGUCCAGAAGAAUATT against Kl: -0.574.
With GGAUACUCCUCUGAGUAGUTT against Mtmr11, the z-score was -0.469.
The same measure for GGUGUUGAGAAGAAAAAUATT against Spz1: 1.68; for GGGUAUAGAGUCAAUCUGATT against Gfm2: -0.381.
To GCUCAUAAAACUCCAAAAGTT against Mob4 belongs -0.713.
The same measure for GGAAAAAAUUAAAGAGCACTT against Gmcl1: 2.15 (active).
Turning to GCCGAUUCUCAUAUUUGACTT against Exo1, the z-score was -0.742.
In the case of CCCAUUUGCUCUGUGGAUCTT against Tha1, the z-score was 0.289.
The same measure for GGUAGAACUUAUUGUGGACTT against Ly6f: -0.692; for GGAUCCAACAAAUGUUAUUTT against Ccdc92: 2.06 (active); for GGAAUACAAAGAUAGCUUCTT against Atrn: 0.786.
For the sequence GGAUCAACAGAGGUUGGCATT against Aldh1a7, the z-score was -2.03 (active).
The same measure for GGUUAGAAUAUGCAGAACATT against Arntl: -0.525.
Consider CCAAGCCAAGCAAUCUUGATT against Chat, for which the z-score was -0.247.
To CCUAGAUUCUGAAUUCGAATT against Pdzd8 belongs -1.09.
Consider GGCUGUGUCAUCACCAUCUTT against Acot7, for which the z-score is -1.31.
The same measure for CCAAUUACGGAGAUUGGAATT against Tspan6: -0.803.
To CCCUAAAACCAAAUGUACATT against Tet2 belongs 1.7; to GGAGCCCAGGAAGAUGACATT against Cyp2c54, -3.15 (active); to GCCACACGACAUGUGAUUCTT against C2cd4c, -0.0403.
The same measure for GGGUGCCUACUUGAUCCUUTT against Hgh1: 1.63; for GGGAGUUCAACUUGAUGUATT against Irf6: -1.45; for GGACAAGUCGAAGAGUGAGTT against Ing1: -2.26 (active).
As to CCCAUAUGAGCUGAAAGCUTT against Il1b, the z-score is -0.878.
To GGCACAGACGGAUCAACAGTT against Clcn3 belongs -0.725.
For GGGUAGAAUGACUUUGGCCTT against Cldn2, the z-score is 1.19.
To GGAUCUUGAAGAUAAGAGCTT against 1810009A15Rik belongs -0.599.
The same measure for GGGUUUAUGGGCAUGUCCCTT against Adipor2: -0.964.
To CCCACAAGUUUCAUCUGACTT against Aknaos belongs -0.164; to GGAUAUCAACAGAUACAUCTT against Serpina12, -0.493; to CCCACUGAUGCUAUUUCUATT against Rad1, -2.57 (active).
For GCCGUUCACCAUGAAAUGGTT against Prkci, the z-score is -0.898.
As to CCCUGACUUGUCCUUACAATT against Trem3, the z-score was -0.831.
The same measure for GCUAGGAUGUCUGAAAGAGTT against Ccdc178: 0.266; for GGCUAUGCUUCUUUCCUUUTT against Cfhr1: 0.846; for GGAUUCUCACAAGUAAUUCTT against Ifi203: 0.272.
The same measure for “GGGAAUUGCCUCAGCUAAGTT against Men1”: 2.95 (active).
As to GUGUGGACAACUCCUGAGUTT against 9630041A04Rik, the z-score is -1.14.
The same measure for AACACUGGGUACAUCUACATT against H2-Q7: 1.75; for GGAACUGCUCGACAAAGCUTT against Primpol: -2.53 (active); for GGAAGAUACUGUGGUUUAUTT against Agbl3: 2.29 (active).
Regarding GGUCUUCUCCAAGAUCUUCTT against Cyp26b1, the z-score was 1.03.
On to GCUGGUGUCGGCAAAUCCUTT against Wnk1, for which the z-score is -0.62.
To GGUAGGAGGUAUUUCCCACTT against Shisa5 belongs 0.197; to GGCUUACCUGAACUUUCUGTT against Degs2, -0.381; to CCAUUAACUCUUUGAGUAUTT against Omg, 0.321.
Regarding UAGGAACGCACCCAUACAATT against Fam89b, the z-score is 0.555.
The same measure for GGCAGGAGAUGGUAACUGCTT against Phc2: 1.08; for GGAAAUUGUGAGAAGAACUTT against Slx4ip: 2.33 (active).
With GGCUUGUGAAUGGAAAUAATT against Hsp90aa1, the z-score is -0.416.
To GCUCUACAGUAGAACAAACTT against Efcab5 belongs 1.18.
To CCUUCUACUAAUCAAGAGATT against Sparc belongs -0.578.
GCGUAACGCAGCAGCUAAGTT against Tarbp2: the z-score was -3.01 (active).
GGACAUCGGAUUCUACACCTT against Psg19: the z-score was 0.531.
On to CGACAAUACUCUCUUCAAGTT against Fst, for which the z-score was 0.691.
The same measure for GGCUCAAGUAUGAGAAUGATT against Krt15: -0.859; for CGUGCUGGUAACGGAAUUGTT against Ptger2: 2.29 (active); for GCCACUCUUUAAGAAUCUATT against Abcf1: -0.552.
As to GGAAAGAAAAAUGAAGCUUTT against Tmem167b, the z-score was -0.548.
To GGAGAACCCUUAUGUGACATT against Pik3ca belongs -1.91; to GGUCAACGUGUAUGUAUUUTT against Lrat, -1.27; to GGAGGGAAUAGAGAAUCGGTT against A930024E05Rik, 3.7 (active).
As to GCACAGUUAGCAUUGCUCCTT against Hoxc10, the z-score is -1.48.
To GGAAACAUCCAAGAAAAAUTT against Ap1s2 belongs -0.489; to GGUACCUCUUCUCCUAAAGTT against Vps16, 0.106; to GGUAAACUCAAGUUUUCAGTT against Inpp5j, 2.36 (active).
Consider GGAAGAGAAACGACAAAAUTT against Olfr293, for which the z-score was 1.46.
For the sequence CCGUGAAAAAAUUAAACAGTT against Slk, the z-score was 0.338.
As to GGAGCUGUAUGAGAUAGAGTT against Zfp566, the z-score was 4.15 (active).
The same measure for GGCAGUCUACUUUACACGGTT against Prdm1: 0.294; for GCAUUUCCCAGCCUGAUACTT against Aif1l: -0.584; for CCAAUAUCUCCAAAUAGAATT against Atp8b1: -0.974.
In the case of GGGAGUUUCAGACCAGUGUTT against Atp5g3, the z-score is -0.097.
To GGACCUCCUCCCAAAGAUATT against Snrpb belongs -2.83 (active); to CCUACAGAGGUGCCAUUGUTT against Naa60, -0.244.
Turning to GGCACUCUUGUUGAAAUUCTT against H6pd, the z-score was 0.756.
Consider GCAUUAUAAAAAGGUUCCGTT against Atp2b1, for which the z-score was 1.81.
As for GGGCUAAUGAGAUAGGUUUTT against Slc19a2, the z-score was 2.18 (active).
For the sequence CGAAGAGAUCAGUAAUAUGTT against Kif21a, the z-score was 0.31.
For GGAAAAAUGGGAGUUUGAATT against Ccdc83, the z-score is -0.291.
To GCUCAAAACAAUCCACGCCTT against 1700006J14Rik belongs -0.47; to CGGGAAAGAGAUCAUCCCUTT against Nr1i2, -3.3 (active).
In the case of GGAGAAAGACAACUUCCUATT against Clec7a, the z-score is 0.239.
To CCAUUCCAGUUAUGUCAAUTT against Pus3 belongs -1.06.
The same measure for GGUUUUGAGAUUGAAAGAATT against Myof: -0.344; for GGACUUUUGGCACUCUUAUTT against Snx10: 0.127; for GGUAUACAUGCUUCUCUCUTT against Olfr610: -0.569.
To GGAAGAUGUCUCCUAUGAGTT against Hebp1 belongs -2.42 (active).
For GGAAACAACUUUCUAUAACTT against Vmn1r195, the z-score was -0.487.
To GGCUGUUAGAGGAAGAGAUTT against Ube3b belongs 1.64; to “GGAAAAGAAAAUCGAGACCTT against Ubap2l”, 0.776; to GGCUGUUUGCCAAAAAAAATT against Ppp1r16a, -0.36.
Turning to GGAAACCGUUCUCAUUAAATT against Mrpl30, the z-score was 0.599.
For GGUCCGAGAGACAUUGGCATT against Lmx1b, the z-score was -0.118.
The same measure for GGUUUGGCAUCUAAAGAGCTT against Olfr1412: -2.42 (active); for GCCGUUCUGCUAUCACAACTT against Scrn2: -0.531.
The same measure for CCGAAAAGUGUGGCGAGAATT against Arid3c: -0.285.
